BaF3 parental: counter-screen for JAK2V617F inhibitors: parental Ba/F3 viability inhibitors; inhibition, % at 5.6 µM; CellTiter-Glo ATP luminescence; hit rate 1.1% among 220,000;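 active = inhibition above a per-campaign cutoff, the mean inhibition of all tested compounds plus 3 SD, cut at about 27% in these data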
APP 5UTR inh: APP translation inhibition. hit rate 0.82% among 190,000. inhibition, % at 2 µM. SH-SY5Y APP 5'UTR-luciferase reporter, luminescence;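 active = inhibition above a set limit, derived from the sample mean plus 3 SD, cut at about 45% in these data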
IEC-6 cytotox: kills IEC-6 intestinal cells in KLF5 counter-screen. IEC-6 cytotoxicity, luminescence viability. inhibition, % at 5 µM. hit rate 0.78% among 290,000. AID 1825
KLF5 inh: kruppel-like factor 5 inhibition. inhibition, % at 5 µM. AID 1700. hit rate 0.23% among 290,000. DLD-1 KLF5 promoter-luciferase reporter, luminescence;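 active = inhibition above a per-plate limit of that plate's mean compound inhibition plus 3 SD, cut at about 60% in these data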;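 note: higher means less KLF5 promoter-driven luciferase light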
Ba/F3 V617F tox: reduce viability of Ba/F3 cells dependent on JAK2V617F. inhibition, % at 5.6 µM. Ba/F3 EpoR-JAK2V617F viability, ATP luminescence. hit rate 1.1% among 220,000. AID 1446;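 active = inhibition above the campaign mean plus 3 SD over all tested compounds, cut at about 24% in these data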;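 note: cytokine-independent growth of Ba/F3 cells driven by EpoR plus mutant JAK2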
aSyn 5UTR inh: MLPCN primary screen, SNCA 5' untranslated region. alpha-synuclein 5'UTR reporter, inhibitor activity. hit rate 0.82% among 300,000. AID 1813. inhibition, % (tested at 7.5 µM); in the data active = inhibition above about 60%;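 note: H4 neuroglioblastoma cells stably carrying SNCA 5'UTR luciferase fusion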
IEC-6 cytotox cf: confirmation of cytotoxic compounds in rat IEC-6 intestinal epithelial cells; shares compounds with IEC-6 cytotox; IEC-6 rat intestinal epithelial viability, luminescence; inhibition, % at 5 µM; hit rate 63% among 1,900; AID 1907
Hits are given with their value; 0 = inactive; - = no result given. Only some compounds are listed: those with a hit (about 2.2% of all), similar ones and a draw of the others. Cut-off read from the data, not from the text of the source, unless noted: active = inhibition above about 22%; inactive = the rest.

SMILES	BaF3 parental	APP 5UTR inh	IEC-6 cytotox	KLF5 inh	Ba/F3 V617F tox	aSyn 5UTR inh	IEC-6 cytotox cf
COc1ccc(S(=O)(=O)Nc2cc3c(C(C)=O)c(C)oc3c3ccccc23)cc1	78.2	91.7	83.3	0	79.4	81.9	55.2
Oc1ccc(/C=N/Nc2ncc(Br)cn2)c(O)c1	0	0	0	0	0	0	-
CCC1=Nc2cc(C(=O)NCC3CCCO3)ccc2Sc2ccc(Cl)cc21 (stereo unspecified)	0	-	34.6	0	0	0	38.3
COC(=O)c1cc(-c2c(-c3cc(OC)c(OC)c(OC)c3)noc2C)cc([N+](=O)[O-])c1	-	-	0	0	-	0	-
Cc1cc(NC(c2ccc(Cl)cc2)c2ccc3cccnc3c2O)no1 (stereo unspecified)	55	79	39	0	0	85	72
CC(C)(C)c1ccc(-c2cn(-c3ccc(Br)cc3)c3[n+]2CCCS3)cc1	84	0	50	0	100	0	51
Cc1ccc(NC(=S)N(Cc2cccc(Br)c2)CC2CCC(C(=O)O)CC2)cc1 (stereo unspecified)	0	0	0	0	0	0	-
COc1ccc(CC(=O)N2N=C(c3ccncc3)CC2(O)C(F)(F)F)cc1 (stereo unspecified)	0	0	24	0	0	0	30
CC(C)OC(=O)c1cc2c(=O)[nH]c(C(Cl)(Cl)Cl)nc2o1	0	0	0	0	0	0	-
O=c1[nH]c(/C=C/c2ccccc2F)nc2ccccc12	-	-	79	0	-	0	63
CCNc1ccc(C(=O)OCC)cc1NC(=O)c1cccc(N(C)C)c1	77	81	64	0	82	0	58
COc1ccc(OC)c(NC(=O)c2nnn(CCc3ccccc3)c2N)c1	0	0	0	0	0	0	-
COc1cc(NC(=O)C2CCC(CNS(=O)(=O)c3csc(C(N)=O)c3)CC2)cc(OC)c1 (stereo unspecified)	-	-	0	0	-	0	-
Cc1ccc(C(=O)Nc2ccccc2SCC2CSc3nc4ccccc4c(=O)n32)cc1 (stereo unspecified)	0	0	69.9	0	0	0	44.7
CCCCOc1ccccc1C(=O)NNC(=S)NC(=O)c1ccccc1[N+](=O)[O-]	-	-	25.1	0	-	0	0
COCCCNC(=S)Nc1cccc2ncccc12	0	0	0	0	0	0	-
CCC(=O)c1cn([C@H](CCC(OC)OC)CC(=O)OC(C)(C)C)cc1CC	-	-	-	-	-	0	-
OC1OC[C@@H](O)[C@H](O)[C@H]1O (stereo partly specified)	-	-	-	-	-	0	-
COc1ccc(C(c2c(O)ccc3ccccc23)N2CCOCC2)c(OC)c1 (stereo unspecified)	0	0	35	0	0	0	0
S=c1nc(NCCc2ccccc2Cl)c2ccccc2[nH]1	-	-	23.8	0	-	0	0
NNC(=O)c1ccc(CSc2cccc3cccnc23)cc1	0	0	0	0	0	0	-
COc1cc(/C=N/NC(=O)c2ccccc2O)ccc1OCC(=O)Nc1ccccc1	-	-	0	0	-	0	-
N/C(=N\OC(=O)COc1ccc2ccccc2c1Br)c1ccncc1	0	0	0	0	0	0	-
Cc1ccc(O)c(/C=N/NC(=O)c2[nH]ncc2Br)c1	0	0	0	0	0	0	-
C/C(=N\N1CCN(c2ccccc2)CC1)c1ccncc1	0	0	0	0	0	0	-
SMILES	BaF3 parental	APP 5UTR inh	IEC-6 cytotox	KLF5 inh	Ba/F3 V617F tox	aSyn 5UTR inh	IEC-6 cytotox cf
Nc1cc(N)nc(SCC(=O)Nc2cc(S(=O)(=O)N3CCOCC3)ccc2Cl)n1	-	-	0	0	-	0	-
CCOc1c(Br)cc(CNc2ccc3c(c2)OCCO3)cc1OC	77.1	93.6	76.3	0	80.1	96.8	53.6
CCCC12CN3CC(C)(CN(C1)C3c1ccco1)C2=O (stereo unspecified)	0	0	0	0	0	0	-
CCOC(=O)N1CCN(S(=O)(=O)N2CCCC(C(=O)NC(C)c3ccccc3)C2)CC1 (stereo unspecified)	-	-	0	0	-	0	-
COc1ccc(-c2cc(CS(=O)(=O)c3ccccc3)on2)cc1	0	0	0	0	0	0	-
COc1cc2[nH]c(C(=O)Nc3ccc(F)cc3)cc2c(OC)c1OC	-	-	57	0	-	0	27
CCc1ccc(NC(=O)CSC2=C(C#N)C(c3ccco3)C3=C(CCCC3=O)N2)cc1 (stereo unspecified)	0	0	0	0	0	0	-
CSc1ccc(CNC(=O)Cc2ccc(NC(=O)C3=C(C)OCCS3)cc2)cc1	-	-	27	0	-	0	35
Cn1c(-c2ccccc2)c(/C=N/NC(=O)c2ccc(O)cc2)c2ccccc21	0	-	0	0	0	0	-
Nc1cc(Cl)ccc1Nc1ccncc1	-	-	0	0	-	0	-
O=C(N/N=C/c1ccc([N+](=O)[O-])o1)c1cc(-c2ccc(-c3ccccc3)cc2)nc2ccccc12	62	90	36	0	64	76	52
COc1ccc(Nc2nnc(Cc3ccncc3)c3ccccc23)c(OC)c1	-	-	0	0	-	0	-
COc1ccc(-c2nc(CCl)cs2)cc1	0	0	0	0	0	0	-
COc1ccc(C(=O)c2sc(Nc3ccccc3)nc2C)cc1	-	-	0	0	-	0	-
Cn1cc([N+](=O)[O-])c(C(=O)Nc2ccc3nc(-c4ccccc4)[nH]c3c2)n1	0	0	0	0	0	0	-
CCn1cc(CN2CCN(Cc3ccccc3)C(CCO)C2)c2ccccc21 (stereo unspecified)	-	-	0	0	-	0	-
O=C(N/N=C/c1cccnc1)c1cc(-c2ccc(Br)cc2)nc2ccccc12	-	-	26	0	-	-	0
O=C(N/N=C/c1ccc(O)cc1)c1[nH]c2ccc(Br)cc2c1-c1ccccc1	71	94	83	0	75	0	65
O=C(N/N=C/c1ccc(Cl)cc1)c1n[nH]c2c1CCCC2	70.9	-	81.6	0	74.9	0	63.2
CCOc1ccccc1N1CC(O)=C(c2nc3ccccc3s2)C1=N	77	92	56	0	83	0	60
CCCCCn1c(N)c(C#N)c2nc3ccccc3nc21	0	0	0	0	0	0	-
CCCN(CCC)CCCNC(=O)c1cc2c(=O)n(CC)c3ccccc3c2s1	-	-	22.0	0	-	0	0
C=CCOc1cccc(NC(=O)c2ccccc2SC)c1	0	0	0	0	0	0	-
O=C1c2cccc3c([N+](=O)[O-])ccc(c23)C(=O)N1O	-	-	85	0	-	0	0
COc1cc(C(=O)Oc2ccccc2/C=N/NC(=O)c2ccc(Cl)cc2)cc(OC)c1OC	0	0	0	0	0	0	-
SMILES	BaF3 parental	APP 5UTR inh	IEC-6 cytotox	KLF5 inh	Ba/F3 V617F tox	aSyn 5UTR inh	IEC-6 cytotox cf
NC(N)=NC(N)=Nc1cccc2ccccc12	0	-	0	0	0	0	-
O=C(N/C(=C\c1cccc([N+](=O)[O-])c1)C(=O)N1CCOCC1)c1cccc(Br)c1	-	-	0	0	-	0	-
Cc1ccc(C(=O)NC(C#N)=C(Cl)Cl)cc1	0	57.7	70.2	0	0	0	0
Cn1c(=O)c([N+](=O)[O-])c(Cl)c2ccccc21	0	57	48	0	0	0	64
O=C1CCCc2nc3c(cc21)C(O)Oc1c-3ccc2ccccc12 (stereo unspecified)	0	0	0	0	0	0	-
C(=N\Nc1nc(Nc2ccccc2)nc(N2CCOCC2)n1)/c1c[nH]c2ccccc12	66.7	0	85.6	0	78.1	0	97.2
COc1ccc([N+](=O)[O-])cc1Nc1c2ccccc2nc2ccccc12	-	-	79.0	66.4	-	76.5	71.7
COc1ccc(C(CCN2CCOCC2)c2c(O)cc(OC)cc2OC)cc1 (stereo unspecified)	-	-	-	-	-	0	-
COc1cccc(-n2nc(C(N)=O)c(O)cc2=O)c1	0	0	0	0	0	0	-
